In the library only some 9.4% were active in any assay of this set; here they are far more common.
ELG1 genotox – induces genotoxicity in HEK293T cells with luciferase-tagged ELG1. HEK293T ELG1-luciferase reporter, luminescence, 16 h. Potency, µM (highest dose often 46 µM), for the others: at the highest dose activity change, positive = activation, hits mostly activators. 1.3% of 330,000 active; also: % of control where 0% means no effect; nearly all actives have a fitted effect of over 60% in size
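Genotoxic stress is detected as increased luminescence from luciferase-tagged ELG1 in HEK293T cells, measured with ONE-Glo after a 16 hr treatment at 37 °C.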
Rab9 promoter act – Rab9 promoter activation; Huh7 Rab9 promoter-luciferase reporter, luminescence, 24 h; Potency, µM (series often up to 9.22 µM), for inactives: at the highest dose activation, negative = inhibition, hits mostly activators; 2.8% of 320,000 active; AID 485297; also: % of control where 0% means no effect; nearly all actives have a fitted effect of over 60% in size
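Huh7 cells stably carrying a Rab9 promoter-luciferase reporter, 1500 cells per well in OP-MEM I with 10% FBS, treated with compound 24 hours at 37C. Luciferase activity read by luminescence after 10 minutes with Amplite reagent.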
FLuc modulator – firefly luciferase modulation, counter-screen for miR-21 project; purified FLuc, Km substrates, luminescence inhibition; Potency, µM (series often up to 57.5 µM), inactives show top-dose activity change, negative = inhibition, hits mostly inhibitors; 6.9% of 360,000 active;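 also: plate controls were vehicle for no effect and reference inhibitor for full effect; nearly all actives have a fitted effect of over 55% in size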
Target sequence (P08659 whole entry, looked up): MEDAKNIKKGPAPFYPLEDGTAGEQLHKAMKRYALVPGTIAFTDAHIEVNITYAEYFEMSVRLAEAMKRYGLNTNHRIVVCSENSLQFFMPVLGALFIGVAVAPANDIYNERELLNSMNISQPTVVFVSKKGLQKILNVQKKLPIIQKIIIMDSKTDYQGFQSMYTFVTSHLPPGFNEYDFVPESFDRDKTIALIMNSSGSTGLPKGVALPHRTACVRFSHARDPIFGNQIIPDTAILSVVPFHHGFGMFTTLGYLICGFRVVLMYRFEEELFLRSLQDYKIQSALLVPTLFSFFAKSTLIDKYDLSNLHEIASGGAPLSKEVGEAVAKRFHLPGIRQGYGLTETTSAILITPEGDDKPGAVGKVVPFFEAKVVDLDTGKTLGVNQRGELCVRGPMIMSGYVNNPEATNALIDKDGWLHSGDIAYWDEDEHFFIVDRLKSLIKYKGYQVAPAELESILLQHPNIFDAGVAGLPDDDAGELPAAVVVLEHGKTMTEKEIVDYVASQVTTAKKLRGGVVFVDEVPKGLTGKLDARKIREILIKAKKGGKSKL
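Biochemical qHTS of compounds, final roughly 60 µM downward over six points, against 10 nM purified firefly luciferase using Km concentrations of substrates (10 uM D-luciferin, 10 uM ATP) in Tris acetate pH 7.5 buffer; luminescence output.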
NPC1 prom act – activators of NPC1 promoter | Huh7 NPC1 promoter luciferase reporter, 24 h | 2.4% of 320,000 active | Potency, µM (top dose mostly 9.22 µM), for the others: at the top dose activation, actives largely listed as activators | AID 485313; also: % of control where 0% means no effect; nearly all actives have a fitted effect of over 60% in size
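Readout is luciferase luminescence, reflecting NPC1 promoter activation in stably transfected Huh7 cells after 24 h compound exposure at 37 °C in reduced-serum medium with 10% FBS.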
ELG1 repair inh – inhibitors of ELG1-dependent DNA repair in HEK293T cells | HEK293T ELG1-luciferase reporter, luminescence, 16 h; DNA damage induced by 5-fluorouridine | Potency, µM (series often up to 46.1 µM), for inactives: at the highest dose activity change, negative = inhibition, actives largely listed as inhibitors | 2.3% of 330,000 active | AID 504467; also: % is scaled to controls: 0 for no effect and ±100 for the full control effect; nearly all actives have a fitted effect of over 55% in size
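HEK293T cells expressing luciferase-tagged ELG1 (2,000/well) received 5-Fluorouridine plus compound or DMSO for 16 hr at 37 °C. Luciferase was read by ONE-Glo luminescence after 30 min at room temperature.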
SMN2 splice enh – SMN2 splice variant enhancement. Potency, µM (top dose mostly 46.1 µM), inactives show top-dose activity change, positive = activation, hits mostly activators. 2.8% of 210,000 active. HEK293 SMN2-luciferase splicing reporter, luminescence, 30-36 h; also: % of control where 0% means no effect; nearly all actives have a fitted effect of over 55% in size
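qHTS luciferase splicing reporter: luminescence rises when SMN2 exon 7 is included in transfected HEK293 cells. Compound exposure lasted 30-36 h at 37C, with 4.5 mM final sodium butyrate as control, followed by a ONE-Glo read.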
The depositor's hits bear a star; ? = inconclusive; / = no result given; [ ] = remark or other dose. Calls follow the shape of the dose curve; as a rule, active = well fitted curve in the direction sought with a large enough effect; inconclusive = small, poorly fitted or top-dose-only effect, or another doubt; inactive = no such curve, though single readings can be large; an effect the other way counts as inactive or inconclusive. Potency is read from the fitted curve at half-maximal effect.

SMILES | ELG1 genotox | Rab9 promoter act | FLuc modulator | NPC1 prom act | ELG1 repair inh | SMN2 splice enh
CCn1cnc2cc(NC(=O)c3ccc(C)cc3)ccc21 | ? | 4µM* | 11µM* | 2µM* | ? | /
CCN=C1S/C(=C\c2cc(OCC)c(O)cc2Br)C(=O)N1CC | -4% | 2% | 3% | -5% | 18µM* | -26%
Cc1cc(-n2c(C)cc(C(=O)CN3C(=O)NC4(CCCCC4C)C3=O)c2C)no1 (stereo unspecified) | 1% | -8% | 3% | -3% | -9% | 19%
Cn1c(O)c(N=Nc2ccccc2[N+](=O)[O-])c2ccccc21 | ? | ? | ? | 3.5µM* | ? | /
Cc1nc(-c2ccc(Cl)cc2)sc1C1(C)CC(c2ccc(F)cc2)=NO1 (stereo unspecified) | 12% | 6% | ? | 14% | ? | /
O=C(CSc1ncn[nH]1)Nc1ccc(Br)cc1F | 2% | 3% | ? | 1% | ? | -24%
COc1ccc(CCNC(=O)/C(C#N)=C2\N=C(NC(=O)c3ccco3)c3ccccc32)cc1 | -5% | -1% | 3% | -3% | 7.3µM* | /
Cc1ccc(Cn2nnc3c(=O)n(CC(=O)N4CCN(c5ccccc5)CC4)cnc32)cc1 | -9% | -2% | 2% | 2% | 15µM* | -64%
CCOc1ccccc1NC(=O)Nc1ccc2c(c1)CCC2 | ? | ? | 6.7µM* | ? | ? | /
O=C(NCc1ccco1)C1CCN(c2nc3ccccc3n2Cc2ccc(F)cc2)CC1 | -11% | -10% | 1% | -1% | 18µM* | -13%
Cc1cc(C)n(CCc2nc3c4ccccc4nc(N4CCN(c5ccccc5)CC4)n3n2)n1 | / | / | -7% | / | / | -9%
COc1ccc(Cn2ccnc2SCC(=O)Nc2cc(C(F)(F)F)ccc2Cl)cc1 | / | / | -4% | / | / | /
COc1cc2c(=O)c(C(=O)c3ccc(C)c(C)c3)cn(Cc3ccccc3F)c2cc1OC | / | / | -14% | / | / | -1%
Cc1c(N=Cc2ccc(-c3ccc(Cl)cc3)o2)c(=O)n(-c2ccccc2)n1C | 6% | 4% | 9.5µM* | -4% | 0% | -34%
CCOc1ccccc1N(C)C(=O)c1cc(S(=O)(=O)NCc2ccc(C)cc2)ccc1F | / | / | -3% | / | / | /
COc1ccc(C2=NOC(CNC(N)=S)C2)cc1 (stereo unspecified) | 12% | 0.71µM* | 11µM* | 1µM* | ? | 13µM*
O=C(CN1C(=O)/C(=C/c2ccc(C(F)(F)F)cc2)Sc2ccccc21)NCCCN1CCOCC1 | 1%[9.26 µM] | -1% | ? | -4% | ? | /
CCOC(=O)Cc1ccc(NC(=O)N(Cc2ccc(CC)cc2)Cc2cn[nH]c2-c2ccc(OC)cc2)cc1 | / | / | -11% | / | / | /
O=C(NCC(c1cccnc1)N1CCc2ccccc2C1)C(=O)Nc1cccc(Cl)c1 (stereo unspecified) | / | / | 0% | / | / | /
COc1ccccc1CNC(=O)c1cc2c(=O)oc3ccc(C)cc3c2s1 | / | / | -1% | / | / | -4%
Oc1ccc(Nc2ncnc3c2oc2ccccc23)cc1 | ? | ? | 15µM* | ? | ? | /
O=C1Nc2ccccc2S/C1=C\C(=O)N1CCCC1 | -19% | 3.5µM* | 12µM* | 19% | ? | 13µM*
COc1ccc(-c2nc3ccc([N+](=O)[O-])cc3o2)cc1 | 6.5µM* | 1.1µM* | 0.76µM* | 1.6µM* | ? | 11µM*
CCOc1ccc(N(CC)S(=O)(=O)N2CCCC(C(=O)NCc3ccccc3OCC)C2)cc1 (stereo unspecified) | / | / | 4% | / | / | /
CCOC(=O)c1[nH]c2c(c1Cc1ccccc1)C(=O)CC(c1ccccc1)C2 (stereo unspecified) | / | / | -1% | / | / | 4%
SMILES | ELG1 genotox | Rab9 promoter act | FLuc modulator | NPC1 prom act | ELG1 repair inh | SMN2 splice enh
N/C(=N\c1nc2ccccc2o1)NC(=O)c1ccc(F)cc1 | 7% | ? | ? | ? | ? | 24%
Cc1ccc(CN2CCC(CNC(=O)Nc3c(C)cccc3C)C2)cc1 (stereo unspecified) | / | / | -1% | / | / | -7%
Cc1ccc(NCc2nc3ccccc3n2C)cc1 | 1.5µM* | 0.63µM* | 3.4µM* | 1.1µM* | ? | 2.2µM*
O=C(Nc1cccc(C(F)(F)F)c1)N1CCC(CN2CCCCCC2)CC1 | / | / | -2% | / | / | /
Cc1ccccc1OCC(O)Cn1nnc2ccccc21 (stereo unspecified) | ? | 3.5µM* | 21µM* | ? | ? | 11µM*
COc1ccc(Nc2nnc(-c3ccc(C)c(S(N)(=O)=O)c3)c3ccccc23)cc1 | / | / | ? | / | / | -23%
COc1ccc(NC(=O)c2sc3nc4c(c(-c5ccc(OC)cc5)c3c2N)C(=O)CC(C)(C)C4)cc1 | / | / | -2% | / | / | -5%
COCCCNC(=S)N/N=C/c1ccccc1O | 2% | ? | 12µM* | ? | ? | /
CC1CCC(NC(=O)COC(=O)c2ccco2)CC1 (stereo unspecified) | -4% | -2% | 24µM* | 1% | ? | /
CC(C)CCNC(=O)N1CCN(S(=O)(=O)c2ccc3c(ccn3C)c2)CC1 | / | / | -1% | / | / | /
Cc1ccc(C(=O)NCCCNC(=O)COc2ccc(C)c(C)c2)cn1 | 0% | 1% | 0% | -1% | -2% | /
O=C(Nc1ccc(S(=O)(=O)Nc2nccs2)cc1)c1c(F)c(F)c(F)c(F)c1F | -1% | 1% | 1% | -1% | -2% | /
O=C(Cc1ccc(NC(=O)N2CCSc3ncccc32)cc1)NCc1ccccc1 | / | / | -12% | / | / | /
C=CCn1c(C)cc(C(=O)COC(=O)/C=C/c2c(C)nn(C3CCS(=O)(=O)C3)c2Cl)c1C (stereo unspecified) | -6% | -3% | ? | 12% | ? | /
C=CCN(c1ccccc1)S(=O)(=O)c1cccc(C(=O)NCc2ccncc2)c1 | -1% | -7% | 5% | -2% | 8.2µM* | /
NS(=O)(=O)c1ccc(NC(=S)Nc2ccn(Cc3cccc4ccccc34)n2)cc1 | -7% | -7% | 2% | -10% | 21µM* | /
CC(NC(=O)Nc1nnc(C(F)(F)F)s1)(C(F)(F)F)C(F)(F)F | -10% | -33% | -20% | -36% | 5.2µM* | -45%
CC(=O)c1c(C)[nH]c(C(=O)NCCc2ccccc2)c1C | ? | 1.3µM* | 11µM* | 2.5µM* | ? | 11µM*
CCCC(=O)N1CCN(c2ccc(NC(=O)c3ccc([N+](=O)[O-])o3)cc2)CC1 | 0% | 2% | 2% | -6% | ? | -36%
CCc1ccc(NC(=O)c2ccc3c(c2)N(Cc2ccc(C)cc2)CCS3)cc1 | / | / | ? | / | / | 25µM*
CCOC(=O)c1ccc(NC(=O)C2CCN(S(=O)(=O)Cc3ccccc3)CC2)cc1 | / | / | 3% | / | / | /
Cc1c(C(=O)O)[nH]c2c1C(=O)CC(c1ccc(C(C)(C)C)cc1)C2 (stereo unspecified) | ? | ? | 9.5µM* | ? | ? | /
Cc1nc2c(sc3nc4c(cc32)COC(C)(C)C4)c(=O)n1Cc1ccccc1 | ? | ? | 24µM* | 26% | ? | -36%
O=C(Nc1ccccc1F)c1ccc2ncsc2c1 | 18% | 4µM* | ? | 2.2µM* | ? | /
